# Test results: PubChem BioAssay (NCATS)
# Several values for one entry are separate records, joined by “and”; a condition that tells them apart may be missing. Identical values can stand only once. Results filed as inconclusive are left out. Unmarked numbers belong to inactive results. Activity calls are given as the source filed them. Unless noted, calls follow the shape of the dose curve; as a rule, active = well fitted curve in the direction sought with a large enough effect; inconclusive = small, poorly fitted or top-dose-only effect, or another doubt; inactive = no such curve, though single readings can be large; an effect the other way counts as inactive or inconclusive.
# How the values were obtained:
# [1] = biological target: Luciferin 4-monooxygenase (Photinus pyralis) (UniProt P08659); test: Biochemical firefly luciferase enzyme assay for NPC (AID 624030); also: nearly all actives have a fitted effect of over 70% in size
# Method in brief: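 Direct inhibition of firefly luciferase enzyme (10 nM final, 50 mM Tris Acetate) assessed by luminescence within 5 minutes. Percent activity scaled between DMSO and PTC124 positive control, with concentration-effect curves classified by fit quality and response.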
# [2] = qHTS Assay for Identifying Gametocytocidal Compounds (AID 743244);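 as to max response: % is scaled to controls: 0 for no effect and ±100 for the full control effect; actives lower the fluorescent signal which means gametocytes are killed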; conditions: P. falciparum 3D7 stage III-V gametocytes, alamarBlue, 72 h; max response: stronger effect = lower value
# Method in brief: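 Compounds are pinned into medium, gametocytes (stage III–V, 3D7, 20,000 cells/well) added, and plates held 72 h at 37 °C in 5% CO2. AlamarBlue follows for 24 h before fluorescence reading.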
# [3] = P-glycoprotein substrates identified in KB-8-5-11 adenocarcinoma cell line, qHTS therapeutic library screen (AID 1346987); also: nearly all actives have a fitted effect of over 65% in size
# Method in brief: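 Human cervical adenocarcinoma KB-8-5-11 cells, selected in colchicine to over-express P-gp and assayed without it, were exposed for 72 h to titrated compounds. An ATP-based luminescent viability signal gave AC50.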
# KB-3-1 = test: Cytotoxic Profiling of Annotated Libraries Using Quantitative High-Throughput Screening (AID 1296008); conditions: Five cell lines viability, CellTiter-Glo ATP luminescence, 48-72 h; max response: stronger effect = lower value; also: nearly all actives have a fitted effect of over 60% in size; as to max response: % is scaled to controls: 0 for no effect and ±100 for the full control effect
# Method in brief: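 Cytotoxicity was measured as CellTiter-Glo ATP luminescence, read after 10 min at room temperature. Compound treatment of the cells lasted 48 or 72 hr at 37 degrees Celsius in a qHTS format.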
# [4] = Drug repurposing screens with cells derived from glioblastoma tumor samples (AID 1345199); conditions: GBM patient neurospheres viability, ATP luminescence, 48 h; Potency: tumour line A; series mostly up to 45.9 µM; also: nearly all actives have a fitted effect of over 40% in size
# Method in brief: (§1)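 Primary testing used CD133+ neurospheres from four GBM patients, seven concentrations, 48 h exposure and ATP-based viability; confirmation added three slower-growing patient lines.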
# astro = test: as above; conditions: viability, ATP luminescence, 48 h; series mostly up to 45.9 µM
# Method in brief: as §1
# [5] = biological target: ATP-dependent 6-phosphofructokinase (Trypanosoma brucei brucei) (UniProt O15648); test: qHTS Assay to Find Inhibitors of T. brucei phosphofructokinase: hit validation (AID 492961)
# Method in brief: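 ADP-Glo luminescence read-out of ADP formed by 1.25 nM PFK from 0.1 mM ATP and 0.5 mM F6P (TEA pH 8.0, 45 min, RT). Compounds titrated; activity normalized to no-enzyme and full-enzyme controls.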
# [6] = biological target: Ubiquitin carboxyl-terminal hydrolase 1 (Homo sapiens) (UniProt O94782); test: Inhibitors of USP1/UAF1: Pilot qHTS (AID 504865); also: nearly all actives have a fitted effect of over 35% in size
# Method in brief: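 Deubiquitinase activity followed as kinetic rhodamine fluorescence release from 150 nM Ub-Rho. 1 nM USP1/UAF1 with compound, after 15 min room-temperature preincubation, in HEPES pH 7.8 buffer containing TCEP, EDTA, BSA and Tween-20.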
# [7] = S16 Schwann cell viability assay (CellTiter-Glo assay) (AID 624031); also: nearly all actives have a fitted effect of over 70% in size
# Method in brief: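 Counter-screen for cytotoxicity: parental S16 rat Schwann cells lacking the PMP22 reporters, treated 24 h with compound, viability from cellular ATP by CellTiter-Glo luminescence, normalized to DMSO (0%) and no-cell wells.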
# [8] = S16 Schwann cell PMP22 intronic element firefly luciferase assay (AID 624032); also: nearly all actives have a fitted effect of over 30% in size
# Method in brief: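 Luciferase reporter of PMP22 intronic-element expression in stably transfected S16 rat Schwann cells, read by ONE-Glo luminescence after 24 h compound exposure at 37 C. Activity scaled between DMSO (0%) and positive-control PTC124; concentration-effect curves quality-classified.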
# [9] = S16 Schwann cell PMP22 intronic element beta-lactamase assay (AID 624044; calls by dose curve; also: nearly all actives have a fitted effect of over 15% in size)
# Method in brief: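 Beta-lactamase reporter under a PMP22 intronic regulatory element in stable S16 rat Schwann cells; 24 h compound exposure. 460 nm blue signal normalized between DMSO (0%) and potassium clavulanate, with 535 nm FRET tracking viability; curves classed by r2 and response.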
# 3D7 = test: qHTS profiling for inhibitors of Plasmodium falciparum proliferation (AID 504749); also: nearly all actives have a fitted effect of over 60% in size; conditions: P. falciparum in erythrocytes, SYBR Green DNA, 72 h; series mostly up to 28.7 µM
# Method in brief: (§2)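 In a 72 h erythrocytic culture (37 C, humidified, 5% CO2) at 2.5% hematocrit and 0.3% starting parasitemia, compounds were tested; SYBR Green I in detergent lysis buffer stained parasite DNA overnight.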
# 7G8 = test: as above; conditions: P. falciparum in erythrocytes, SYBR Green DNA, 72 h; series mostly up to 28.7 µM
# Method in brief: as §2
# AA1029 = test: as above; conditions: P. falciparum in erythrocytes, SYBR Green DNA, 72 h; series mostly up to 28.7 µM
# Method in brief: as §2
# CP211 = test: as above; conditions: P. falciparum in erythrocytes, SYBR Green DNA, 72 h; series mostly up to 28.7 µM
# Method in brief: as §2
# CP217 = test: as above; conditions: P. falciparum in erythrocytes, SYBR Green DNA, 72 h; series mostly up to 28.7 µM
# Method in brief: as §2
# CP238 = test: as above; conditions: P. falciparum in erythrocytes, SYBR Green DNA, 72 h; series mostly up to 28.7 µM
# Method in brief: as §2
# CP247 = test: as above; conditions: P. falciparum in erythrocytes, SYBR Green DNA, 72 h; series mostly up to 28.7 µM
# Method in brief: as §2
# CP269 = test: as above; conditions: P. falciparum in erythrocytes, SYBR Green DNA, 72 h; series mostly up to 28.7 µM
# Method in brief: as §2
# CP286 = test: as above; conditions: P. falciparum in erythrocytes, SYBR Green DNA, 72 h; series mostly up to 28.7 µM
# Method in brief: as §2
# DFO2036 = test: as above; conditions: P. falciparum in erythrocytes, SYBR Green DNA, 72 h; series mostly up to 28.7 µM
# Method in brief: as §2
# DIV14 = test: as above; conditions: P. falciparum in erythrocytes, SYBR Green DNA, 72 h; series mostly up to 28.7 µM
# Method in brief: as §2
# DIV17 = test: as above; conditions: P. falciparum in erythrocytes, SYBR Green DNA, 72 h; series mostly up to 28.7 µM
# Method in brief: as §2
# Dd2 = test: as above; conditions: P. falciparum in erythrocytes, SYBR Green DNA, 72 h; series mostly up to 28.7 µM
# Method in brief: as §2
# ECU = test: as above; conditions: P. falciparum in erythrocytes, SYBR Green DNA, 72 h; series mostly up to 28.7 µM
# Method in brief: as §2
# FAB9 = test: as above; conditions: P. falciparum in erythrocytes, SYBR Green DNA, 72 h; series mostly up to 28.7 µM
# Method in brief: as §2
# GB4 = test: as above; conditions: P. falciparum in erythrocytes, SYBR Green DNA, 72 h; series mostly up to 28.7 µM
# Method in brief: as §2
# HB3 = test: as above; conditions: P. falciparum in erythrocytes, SYBR Green DNA, 72 h; series mostly up to 28.7 µM
# Method in brief: as §2
# ICS = test: as above; conditions: P. falciparum in erythrocytes, SYBR Green DNA, 72 h; series mostly up to 28.7 µM
# Method in brief: as §2
# N140 = test: as above; conditions: P. falciparum in erythrocytes, SYBR Green DNA, 72 h; series mostly up to 28.7 µM
# Method in brief: as §2
# P93_24 = test: as above; conditions: P. falciparum in erythrocytes, SYBR Green DNA, 72 h; series mostly up to 28.7 µM
# Method in brief: as §2
# PAD = test: as above; conditions: P. falciparum in erythrocytes, SYBR Green DNA, 72 h; series mostly up to 28.7 µM
# Method in brief: as §2
# TAB109 = test: as above; conditions: P. falciparum in erythrocytes, SYBR Green DNA, 72 h; series mostly up to 28.7 µM
# Method in brief: as §2
# TAB165 = test: as above; conditions: P. falciparum in erythrocytes, SYBR Green DNA, 72 h; series mostly up to 28.7 µM
# Method in brief: as §2
# W2 = test: as above; conditions: P. falciparum in erythrocytes, SYBR Green DNA, 72 h; series mostly up to 28.7 µM
# Method in brief: as §2
# [10] = qHTS for Inhibitors of the Functional Ribonucleoprotein Complex (vRNP) of Lassa (LASV) Arenavirus: LASV Primary Screen - GLuc reporter signal (AID 1347082; calls by dose curve; tested in HEK293 reporter line; also: nearly all actives have a fitted effect of over 60% in size)
# Potency is read from the fitted curve at half-maximal effect.
# Sequence of Luciferin 4-monooxygenase (Photinus pyralis) (P08659 whole entry, looked up): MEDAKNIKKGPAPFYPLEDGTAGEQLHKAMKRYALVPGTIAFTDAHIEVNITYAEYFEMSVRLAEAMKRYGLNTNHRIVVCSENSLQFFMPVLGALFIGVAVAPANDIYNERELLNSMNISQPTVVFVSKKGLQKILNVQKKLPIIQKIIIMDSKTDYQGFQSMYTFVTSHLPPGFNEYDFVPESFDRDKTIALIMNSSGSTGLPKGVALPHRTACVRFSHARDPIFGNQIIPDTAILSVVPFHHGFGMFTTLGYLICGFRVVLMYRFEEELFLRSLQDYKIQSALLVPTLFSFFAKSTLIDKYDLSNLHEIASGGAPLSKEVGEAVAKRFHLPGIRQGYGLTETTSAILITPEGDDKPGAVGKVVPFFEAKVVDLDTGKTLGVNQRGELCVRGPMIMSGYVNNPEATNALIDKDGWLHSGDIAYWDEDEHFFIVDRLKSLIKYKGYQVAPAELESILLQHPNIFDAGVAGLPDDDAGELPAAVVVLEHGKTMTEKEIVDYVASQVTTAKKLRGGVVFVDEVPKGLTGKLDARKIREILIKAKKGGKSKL
# Sequence of ATP-dependent 6-phosphofructokinase (Trypanosoma brucei brucei) (O15648 whole entry, looked up): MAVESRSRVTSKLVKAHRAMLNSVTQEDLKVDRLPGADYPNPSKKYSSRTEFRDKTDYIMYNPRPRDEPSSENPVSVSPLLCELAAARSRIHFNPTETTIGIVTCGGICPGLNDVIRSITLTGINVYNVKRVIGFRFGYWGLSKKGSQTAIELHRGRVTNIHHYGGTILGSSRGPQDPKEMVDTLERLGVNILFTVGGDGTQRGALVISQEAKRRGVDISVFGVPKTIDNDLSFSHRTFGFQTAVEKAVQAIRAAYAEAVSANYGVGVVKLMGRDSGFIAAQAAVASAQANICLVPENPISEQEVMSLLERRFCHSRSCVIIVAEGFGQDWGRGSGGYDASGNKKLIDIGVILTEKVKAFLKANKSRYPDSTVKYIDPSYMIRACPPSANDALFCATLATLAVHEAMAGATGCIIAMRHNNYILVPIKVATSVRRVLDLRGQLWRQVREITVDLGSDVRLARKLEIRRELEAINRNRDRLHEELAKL
# Sequence of Ubiquitin carboxyl-terminal hydrolase 1 (Homo sapiens) (O94782 whole entry, looked up): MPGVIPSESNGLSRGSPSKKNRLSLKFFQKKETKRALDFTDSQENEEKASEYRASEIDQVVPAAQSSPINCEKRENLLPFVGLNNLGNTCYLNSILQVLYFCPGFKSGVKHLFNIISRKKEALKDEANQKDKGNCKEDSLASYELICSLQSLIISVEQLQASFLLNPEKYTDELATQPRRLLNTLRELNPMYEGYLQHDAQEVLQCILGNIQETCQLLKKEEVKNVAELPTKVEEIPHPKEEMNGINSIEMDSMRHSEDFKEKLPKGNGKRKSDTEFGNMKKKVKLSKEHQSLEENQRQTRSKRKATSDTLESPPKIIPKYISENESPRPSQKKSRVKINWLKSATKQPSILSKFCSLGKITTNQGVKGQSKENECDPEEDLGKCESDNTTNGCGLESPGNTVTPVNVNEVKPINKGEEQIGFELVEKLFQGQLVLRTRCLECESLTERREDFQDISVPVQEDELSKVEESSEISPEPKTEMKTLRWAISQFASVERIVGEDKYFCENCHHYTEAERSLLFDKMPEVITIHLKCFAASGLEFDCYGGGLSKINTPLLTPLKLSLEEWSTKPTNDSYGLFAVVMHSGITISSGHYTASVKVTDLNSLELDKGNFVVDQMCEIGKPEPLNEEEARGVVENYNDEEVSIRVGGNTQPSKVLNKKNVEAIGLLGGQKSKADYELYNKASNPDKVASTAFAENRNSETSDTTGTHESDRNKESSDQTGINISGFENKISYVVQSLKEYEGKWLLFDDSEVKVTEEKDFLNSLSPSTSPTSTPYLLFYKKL
structure (smiles),measurement,setting,value
C/C=C(\CC)C(=O)NC(N)=O,Potency,[1],inactive
same,max response,[2],-0.86%
same,Potency,[3],inactive
same,max response,KB-3-1,-1.21%
same,Potency,[4],inactive
same,Potency,astro,inactive
Oc1cc[c]([Hg][Cl])cc1,Potency,[5],2.82 µM (active)
same,Potency,[6],50.1 µM (active)
same,Potency,[1],8.09 µM (active) and 9.07 µM (active)
same,Potency,[7],1.14 µM (active)
same,Potency,[8],0.907 µM (active)
same,Potency,[9],2.24 µM (active)
same,Potency,[2],3.55 µM (active) and 2.82 µM (active)
same,Potency,3D7,8.91 µM (active)
same,Potency,7G8,3.16 µM (active)
same,Potency,AA1029,11.2 µM (active)
same,Potency,CP211,10.7 µM (active)
same,Potency,CP217,8.91 µM (active)
same,Potency,CP238,10 µM (active)
same,Potency,CP247,5.01 µM (active)
same,Potency,CP269,8.49 µM (active)
same,Potency,CP286,10 µM (active)
same,Potency,DFO2036,8.91 µM (active)
same,Potency,DIV14,7.57 µM (active)
same,Potency,DIV17,6.75 µM (active)
same,Potency,Dd2,11.2 µM (active)
same,Potency,ECU,10 µM (active)
same,Potency,FAB9,10 µM (active)
same,Potency,GB4,6.75 µM (active)
same,Potency,HB3,11.2 µM (active)
same,Potency,ICS,7.94 µM (active)
same,Potency,N140,6.31 µM (active)
same,Potency,P93_24,11.2 µM (active)
same,Potency,PAD,11.2 µM (active)
same,Potency,TAB109,7.08 µM (active)
same,Potency,TAB165,10 µM (active)
same,Potency,W2,5.36 µM (active)
same,Potency,KB-3-1,6.51 µM (active)
same,Potency,astro,3.16 µM (active) and 5.62 µM (active)
C=CCC1([C@@H](C)CCC)C(=O)NC(=O)NC1=O,Potency,[1],inactive
same,max response,[2],0.546%
same,Potency,[3],inactive
same,max response,KB-3-1,-4.55%
same,Potency,[4],inactive
same,Potency,astro,inactive
CN(C)CCO,Potency,[1],inactive
same,max response,[2],29.8%
same,max response,KB-3-1,-9.6%
same,Potency,[4],inactive
same,Potency,astro,inactive
CC(=O)O[C@H]1C[C@H](O[C@H]2[C@@H](O)C[C@H](O[C@H]3[C@@H](O)C[C@H](OC4CC[C@@]5(C)C(CC[C@@H]6[C@@H]5CC[C@]5(C)[C@@H](C7=CC(=O)OC7)[C@@H](O)C[C@]65O)C4)O[C@@H]3C)O[C@@H]2C)O[C@H](C)[C@H]1O[C@@H]1O[C@H](CO)[C@@H](O)[C@H](O)[C@H]1O (stereo not given in full),max response,[2],7.87%
same,Potency,[3],1.3 µM (active)
same,Potency,[10],0.794 µM (active)
same,Potency,KB-3-1,1.3 µM (active)
same,Potency,astro,708 nM (active)
CN[C@@]1(c2ccccc2Cl)CCCCC1=O,max response,[2],0.413%
same,Potency,[3],inactive
same,max response,KB-3-1,-16.7%
same,Potency,[4],inactive
same,Potency,astro,inactive
